Many of the other results were omitted from the sample, so hits are more common in it than they were.
Pf apPOL block = Pf-apPOL DNA polymerase inhibition; inhibition, % at 10 µM; Recombinant Pf-apPOL, molecular beacon fluorescence, 1.5 h; actives 0.25% (n = 210,000)
mHTT CaM bind = inhibitors of human mutant huntingtin-calmodulin interaction; AlphaScreen His-mHTT/GST-CaM binding, luminescence; inhibition, % at 15 µM; AID 1671202; actives 3.6% (n = 190,000); P42858
Large screens that a line does not name were inactive. Cut-off read from the data, not from the text of the source: active = inhibition above about 50%; inactive = the rest.

Cc1nc2cccc(-c3cc(-c4ccccc4O)[nH]n3)c2o1	mHTT CaM bind 67
CCOc1cccc(C(Nc2cccc(C)n2)c2ccc3ccc(C)nc3c2O)c1 (configuration not stated)	mHTT CaM bind 70
COc1ccc(NC(=O)CSCc2ccccc2Cl)c(OC)c1	none
Nc1c(Cl)c(Cl)nc(C(Cl)(Cl)Cl)c1Cl	none
CCC(=O)N1CCCC(c2ccnc(Nc3cccc(C)c3)n2)C1 (configuration not stated)	mHTT CaM bind 56.6
CN(C)S(=O)(=O)c1ccc(C(=O)N2Cc3nn(C(C)(C)C)c(-n4cccc4)c3C2)cc1	mHTT CaM bind 53.8
CC1(C)COc2cc(NC(=O)C34CC5CC(CC(C5)C3)C4)ccc2NC1=O	none
Cc1ccc(C(=O)N2CCC(CCNS(=O)(=O)c3cccc(Cl)c3C)CC2)cc1	mHTT CaM bind 57.0
Nc1cc2c(cc1Cl)C(=O)NC2=O	none (no result: mHTT CaM bind)
CS(=O)(=O)N(CC(=O)Nc1ccccc1)c1cc(C(F)(F)F)ccc1Cl	none
COc1ccc(-c2nnc(NC(=O)c3cccs3)o2)cc1	mHTT CaM bind 66
NC(=O)c1ccc(NC(=O)CN2CCN(C3c4ccccc4-c4ccccc43)CC2)cc1	mHTT CaM bind 59
Cc1cccc(-c2nccc(C3CCCN(C(=O)Cc4cccc(F)c4)C3)n2)c1 (configuration not stated)	none
Cc1ccc(CNC(=O)c2ccc(-c3nc4cccnc4n(C)c3=O)cc2)cc1	none
Cc1ccnc(N2CCCC(C(=O)NCCCN3CCCc4ccccc43)C2)n1 (configuration not stated)	mHTT CaM bind 52
O=C(CC1CCCC1)N1CCC(c2nc(-c3ccccc3)n[nH]2)CC1	none
O=C(Nc1ccccc1F)c1cnc(-c2ccc(F)cc2)nc1-c1ccncc1	Pf apPOL block 86.0
CN(C)c1ccc(CCCNS(=O)(=O)Cc2cccc(Cl)c2)cc1	none
CCCCC[C@@H](C)N1C[C@@H](COCc2ccccc2)Oc2cc(N3CC[C@H](O)C3)ccc2S1(=O)=O	mHTT CaM bind 89.7
COc1ccccc1CCNC(=O)C1(c2ccc(F)cc2)CC1	none
C[C@@H](c1ccccc1)N1C[C@@H](COCc2ccccc2)Oc2cc(N3CC[C@@H](N(C)C)C3)ccc2S1(=O)=O	mHTT CaM bind 100
O=C(Nc1ccccc1OCc1ccc(Cl)c(Cl)c1)c1ccco1	none (no result: mHTT CaM bind)
CC(C)CN1CCCN(c2ccc(NC(=O)c3ccc(F)cc3)cn2)CC1	none
COc1ccc(C)cc1N(CC(=O)Nc1cccc(Br)c1)S(C)(=O)=O	none
CC1CN(C)C(C)C/C1=N\OC(=O)c1ccc(Cl)c(Cl)c1 (configuration not stated)	none
O=C(O)c1ccc(S(=O)(=O)c2ccc3c(c2)C(=O)N(c2nc4ccccc4s2)C3=O)cc1	none
CCc1c(C(=O)N2CCOCC2)c(CC(C)C)nn1-c1ccc(C)cc1	none
CCC(=O)N1CCc2sc(S(=O)(=O)NCc3ccccc3Cl)cc2C1	none
O=C(C=Cc1ccccc1)Oc1ccc2c(c1)OC(=Cc1ccco1)C2=O	mHTT CaM bind 79
Cc1nn(Cc2cccc(Oc3ccccc3)c2)c(C)c1NC(=O)CCC(=O)O	none
Cc1cccc(C)c1NC(=O)C(C)Oc1ccccc1F (configuration not stated)	none
COc1ccc(Nc2ncc3c(n2)CCN(Cc2cc(OC)c(OC)cc2OC)C3)cc1	none
COCCN=C1Nc2ccccc2NC12CCCN(C(=O)Cc1c[nH]c3ccccc13)C2 (configuration not stated)	none
COc1cccc(CNS(=O)(=O)c2ccc3[nH]c(=O)sc3c2)c1	none
O=C(Nc1nnc(N=Cc2ccc(F)cc2)s1)c1ccc(F)cc1	none
Cc1ccc(C)c(CN2C(=O)NC3(CCN(C(=O)Cc4ccc(Cl)cc4)CC3)C2=O)c1	mHTT CaM bind 58
O=C(NCCn1nc(-c2cccs2)ccc1=O)c1ccc(N2CCCC2)nn1	none
Cc1ccccc1C1=N/C(=C/c2ccc(C(C)C)cc2)C(=O)O1	none
O=C1OC(c2ccc([N+](=O)[O-])cc2)=N/C1=C\c1cccc([N+](=O)[O-])c1	none
Cc1ccc(C(=O)N2CCCC2c2ccc(C)cc2)cc1 (configuration not stated)	none
COCCn1cc2c3c(cccc31)CN(C(=O)c1cccc(F)c1)CC2	mHTT CaM bind 54
O=c1c2c([nH]c3ccccc13)CCCC2	none (no result: mHTT CaM bind)
C[C@H](c1ccccc1)N1C[C@H](COCc2ccccc2)Oc2cc(N3CC[C@@H](O)C3)ccc2S1(=O)=O	mHTT CaM bind 54
O=C(Nc1cccc(Cl)c1)N1CCCC(OCc2ccccc2)C1 (configuration not stated)	none
O=[N+]([O-])c1cccc(NCc2c(O)ccc3oc4c(c23)CCCC4)c1	mHTT CaM bind 97
O=c1cc(O)n(-c2ccccc2)[nH]1	Pf apPOL block 53
COc1ccc(C2CC(O)(c3ccccc3)Oc3c(C)ccc(C)c32)cc1 (configuration not stated)	none
C#CCOc1c(Br)cc(/C=C2\C(=O)ON=C2C)cc1OCC	none
COc1ccccc1/C=C1/C(=O)N(c2cccc(Cl)c2)N=C1C	none
Cn1ccnc1/C=N/Nc1cc(Cl)ccc1Cl	none (no result: Pf apPOL block)
CCOc1ccccc1NC(=O)c1cc(S(=O)(=O)NC2CCCCCC2)ccc1F	none
O=C(O)C=CC(=O)NN=C(c1ccccc1)c1ccccc1	none (no result: mHTT CaM bind)
O=C(Cc1cccc(Cl)c1)N1CCCC1c1ccccc1F (configuration not stated)	none
COc1ccc(-c2nc3ccc(C)cn3c2NC(C)=O)cc1OC	none
COc1cccc(CNC(=O)c2cn3cc(C)ccc3n2)c1	none
Cc1ccc(S(=O)(=O)N(CC(=O)Nc2ccccc2F)c2ccccc2C)cc1	mHTT CaM bind 82
COc1cccc(-c2nc(C3CCN(C(=O)C4COc5ccccc5O4)CC3)no2)c1 (configuration not stated)	mHTT CaM bind 87
CCCCC[C@H](C)N1C[C@H](COCc2ccccc2)Oc2cc(N3CCC[C@@H]3CO)ccc2S1(=O)=O	none
Cc1cc(C)c(S(=O)(=O)Nc2ncccn2)c(C)c1	none
COc1cc(Cl)c(C)cc1NC(=O)C1c2ccccc2C(=O)N2CCc3ccccc3C12 (configuration not stated)	mHTT CaM bind 54
Oc1ccc(/C=N/n2cnnc2)c(O)c1	none (no result: Pf apPOL block)
Cc1ccc(CNC(=O)c2ccc(Cl)cc2Cl)cc1	Pf apPOL block 64.8

Screening results deposited in PubChem by University of Kansas High Throughput Screening Laboratory.
